{"source": "the supplement of paper PMC6555819"}
{"tested_on": "RARg homodimer (NR concentration 270 nM)", "test": "PBM binding z-score (relative to random genomic background probes); higher = stronger binding; sequences stand for … in GC…GCGATTGACAGCGTAGAATGAAGG", "in_short": "(§1)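 Binding z-scores were set against random background probes. The data came from custom Agilent 4×180K protein-binding microarrays carrying double-stranded probes with 34-nt variable regions, incubated 1 h with ligand-free nuclear receptor dimers. Partner-specific antibodies detected binding, and scanned fluorescence was regression-normalized.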"}
{"sequence": "CCTAGTTGGTCAGGAGGTCACGCACCGGATATGA", "PBM binding z-score": 4.98}
{"sequence": "ATCTCTAGTTAAAAGTTCAGTGAATCCCGAGGAT", "PBM binding z-score": 1.76}
{"sequence": "CAAACTAGGTCAAGAGGTCAACGTCCGCTTCCCG", "PBM binding z-score": 7.74}
{"sequence": "CCTAGCAGGCCAACCTGGGTCACTCAAGGCTTGA", "PBM binding z-score": 2.02}
{"sequence": "CCGACTGGGGCAAATGTTACCATACTCAGTACGA", "PBM binding z-score": 0.67}
{"sequence": "TCTGCTAGGTCACCGATGGTCAGCTAATCTGCTA", "PBM binding z-score": 5.73}
{"sequence": "ACTATTAGTTGACTGAGGGCAACCGATACGACGC", "PBM binding z-score": 1.38}
{"sequence": "CAAACTAGGTCACAGAAGTCAAAGTCCGTGCGTA", "PBM binding z-score": 5.16}
{"sequence": "AGTAGCAGGCCAAGTTTGGGTCACTCAAACAAAG", "PBM binding z-score": 1.7}
{"sequence": "TCTGCTTGGTCAGTTGGTCAGCTAACGAGCTGCC", "PBM binding z-score": -0.0396}
{"sequence": "ATATGTAGGTTATCGGGTCATTGAGTTTGCGCAT", "PBM binding z-score": 2.61}
{"sequence": "CCTTACGGGTCACGAGGATATAGCACGACGAGCG", "PBM binding z-score": 5.26}
{"sequence": "CCGAGTAGGTTATGGGGGATTCAGGCAACGGTGA", "PBM binding z-score": 1.08}
{"sequence": "TCATATAGGTAATACAGGTGAAACTCGGCATCTA", "PBM binding z-score": 0.818}
{"sequence": "CCGACTGGAGCATAAGGTTACCATAAGCCAGCCC", "PBM binding z-score": 0.266}
{"sequence": "CCTTACGGGTCATTCCAGGTTATAGCATCGGAGT", "PBM binding z-score": 4.25}
{"sequence": "AGAATGAGGTTACCAAAGATGAGGGAAACGCTTG", "PBM binding z-score": 1.54}
{"sequence": "GCTTGTATATCAAGGTTAAGAAAGACTAAGCTAA", "PBM binding z-score": 0.28}
{"sequence": "TCTAGTTGGTCACGGAGCTCACACACGACGGGTA", "PBM binding z-score": 1.24}
{"sequence": "GCTTACGGGTCAACGGTTATAGCATGAATAGAAT", "PBM binding z-score": 4.66}
{"sequence": "TCTATTTGTTGAAGGGCAACCGACGAGTCCGTTT", "PBM binding z-score": 1.07}
{"sequence": "ATCGAAAGGTCGACGAGGTGAGCATACACCGTTT", "PBM binding z-score": 4.53}
{"sequence": "ACAGACAGGTGAGTGAAGGTAAATCAGCTGGACG", "PBM binding z-score": 0.417}
{"sequence": "CCTACGGGGCCATTCAGAGGTCATTGATCATATG", "PBM binding z-score": 3.77}
{"sequence": "TCTGCTAGGTGAGTTGGTCAGCTAACGAGCTGCC", "PBM binding z-score": -0.369}
{"sequence": "AGAATGAGGTTAAGCTCAGGGAAACAGAATACAT", "PBM binding z-score": 1.72}
{"sequence": "CGTCCAAGGTGAAAGGTCAGTGAAGAGATGACGG", "PBM binding z-score": 5.76}
{"sequence": "CCGACTGGGGCATAAGGTTGCCATAAGCCAGCCC", "PBM binding z-score": 0.278}
{"sequence": "TGTCATAGTTCAAAGGTAACGTAAGTATCCACAC", "PBM binding z-score": 3.54}
{"sequence": "CCTAGCAGGCCAATCTGGGTCACTCATGGCTTGA", "PBM binding z-score": 1.37}
{"sequence": "GATACAGGGTCAGCTGGAGGCCAGAGTATGGAAA", "PBM binding z-score": 5.23}
{"sequence": "ATACCAAGGTGATCGTGAGGTCGTCGATACTAAC", "PBM binding z-score": 0.868}
{"sequence": "ATCTCGAGGTAAGACTCAGTTCAGTGAAGAACGC", "PBM binding z-score": 0.121}
{"sequence": "CGAACGAGGGCATGAGATGATAGCAAATGCCGAT", "PBM binding z-score": 1.64}
{"sequence": "AGTCAAAGTTCAGGACGAGGTAAGGTAAAGCACG", "PBM binding z-score": 4.61}
{"sequence": "TGTCGGAGGACACGAAAGGTCAGAGCTCGACATC", "PBM binding z-score": 5.76}
{"sequence": "ATCTCTAGGTAAAGATAGTTCAGTGCATGCAAAT", "PBM binding z-score": 0.733}
{"sequence": "ATCCCTAGGTAAAAGTTCAGTGAATCCCGAGGAT", "PBM binding z-score": 1.73}
{"sequence": "CCTTACGGGTAACTGACAGGTTATAGCATTTGGA", "PBM binding z-score": 0.501}
{"sequence": "CCTGACGGGTCAAGGTTATAGCACGGGTGGTACG", "PBM binding z-score": 4.65}
{"tested_on": "RXRa DBDmut IVT, anti-RXR (DBD mutation: RXRa K156A/R161A, NR concentration 90 nM)", "test": "PBM binding z-score (relative to random genomic background probes); higher = stronger binding; sequences stand for … in GC…GCGATTGACAGCGTAGAATGAAGG", "in_short": "as §1"}
{"sequence": "CCTAGTTGGTCAGGAGGTCACGCACCGGATATGA", "PBM binding z-score": 0.815}
{"sequence": "ATCTCTAGTTAAAAGTTCAGTGAATCCCGAGGAT", "PBM binding z-score": 0.966}
{"sequence": "CAAACTAGGTCAAGAGGTCAACGTCCGCTTCCCG", "PBM binding z-score": 2.76}
{"sequence": "CCTAGCAGGCCAACCTGGGTCACTCAAGGCTTGA", "PBM binding z-score": -0.209}
{"sequence": "CCGACTGGGGCAAATGTTACCATACTCAGTACGA", "PBM binding z-score": 0.518}
{"sequence": "TCTGCTAGGTCACCGATGGTCAGCTAATCTGCTA", "PBM binding z-score": 0.891}
{"sequence": "ACTATTAGTTGACTGAGGGCAACCGATACGACGC", "PBM binding z-score": 1}
{"sequence": "CAAACTAGGTCACAGAAGTCAAAGTCCGTGCGTA", "PBM binding z-score": 2.03}
{"sequence": "AGTAGCAGGCCAAGTTTGGGTCACTCAAACAAAG", "PBM binding z-score": -0.435}
{"sequence": "TCTGCTTGGTCAGTTGGTCAGCTAACGAGCTGCC", "PBM binding z-score": -0.00109}
{"sequence": "ATATGTAGGTTATCGGGTCATTGAGTTTGCGCAT", "PBM binding z-score": 1.94}
{"sequence": "CCTTACGGGTCACGAGGATATAGCACGACGAGCG", "PBM binding z-score": 0.944}
{"sequence": "CCGAGTAGGTTATGGGGGATTCAGGCAACGGTGA", "PBM binding z-score": 0.281}
{"sequence": "TCATATAGGTAATACAGGTGAAACTCGGCATCTA", "PBM binding z-score": 1.45}
{"sequence": "CCGACTGGAGCATAAGGTTACCATAAGCCAGCCC", "PBM binding z-score": 0.0357}
{"sequence": "CCTTACGGGTCATTCCAGGTTATAGCATCGGAGT", "PBM binding z-score": 2.86}
{"sequence": "AGAATGAGGTTACCAAAGATGAGGGAAACGCTTG", "PBM binding z-score": 1.22}
{"sequence": "GCTTGTATATCAAGGTTAAGAAAGACTAAGCTAA", "PBM binding z-score": 0.464}
{"sequence": "TCTAGTTGGTCACGGAGCTCACACACGACGGGTA", "PBM binding z-score": 0.372}
{"sequence": "GCTTACGGGTCAACGGTTATAGCATGAATAGAAT", "PBM binding z-score": 2.06}
{"sequence": "TCTATTTGTTGAAGGGCAACCGACGAGTCCGTTT", "PBM binding z-score": 1.55}
{"sequence": "ATCGAAAGGTCGACGAGGTGAGCATACACCGTTT", "PBM binding z-score": 1}
{"sequence": "ACAGACAGGTGAGTGAAGGTAAATCAGCTGGACG", "PBM binding z-score": -0.64}
{"sequence": "CCTACGGGGCCATTCAGAGGTCATTGATCATATG", "PBM binding z-score": 2.13}
{"sequence": "TCTGCTAGGTGAGTTGGTCAGCTAACGAGCTGCC", "PBM binding z-score": -0.485}
{"sequence": "AGAATGAGGTTAAGCTCAGGGAAACAGAATACAT", "PBM binding z-score": 1.26}
{"sequence": "CGTCCAAGGTGAAAGGTCAGTGAAGAGATGACGG", "PBM binding z-score": 0.481}
{"sequence": "CCGACTGGGGCATAAGGTTGCCATAAGCCAGCCC", "PBM binding z-score": -0.617}
{"sequence": "TGTCATAGTTCAAAGGTAACGTAAGTATCCACAC", "PBM binding z-score": 2.09}
{"sequence": "CCTAGCAGGCCAATCTGGGTCACTCATGGCTTGA", "PBM binding z-score": 0.157}
{"sequence": "GATACAGGGTCAGCTGGAGGCCAGAGTATGGAAA", "PBM binding z-score": 1.38}
{"sequence": "ATACCAAGGTGATCGTGAGGTCGTCGATACTAAC", "PBM binding z-score": 0.301}
{"sequence": "ATCTCGAGGTAAGACTCAGTTCAGTGAAGAACGC", "PBM binding z-score": 0.0712}
{"sequence": "CGAACGAGGGCATGAGATGATAGCAAATGCCGAT", "PBM binding z-score": 1.82}
{"sequence": "AGTCAAAGTTCAGGACGAGGTAAGGTAAAGCACG", "PBM binding z-score": 3.11}
{"sequence": "TGTCGGAGGACACGAAAGGTCAGAGCTCGACATC", "PBM binding z-score": -0.334}
{"sequence": "ATCTCTAGGTAAAGATAGTTCAGTGCATGCAAAT", "PBM binding z-score": -0.0342}
{"sequence": "ATCCCTAGGTAAAAGTTCAGTGAATCCCGAGGAT", "PBM binding z-score": 0.406}
{"sequence": "CCTTACGGGTAACTGACAGGTTATAGCATTTGGA", "PBM binding z-score": 0.0265}
{"sequence": "CCTGACGGGTCAAGGTTATAGCACGGGTGGTACG", "PBM binding z-score": 0.202}
